Measurements: PubChem BioAssay (Tox21)
Records with an inconclusive call do not appear. A number with no mark means an inactive call. The source made the active and inactive calls. The call rests on the fitted dose curve; in most records, active means well fitted activation curve with a large enough effect in the repeat runs; inconclusive means weak or mixed curves; inactive means flat fitted curve, though single readings scatter.

assay: A CellTox Green Cytotoxicity Assay to monitor cytotoxicity in HepG2 cells - 8 hour (AID 1224890); settings: CellTox Green fluorescence; series mostly up to 76.8 µM; cytotoxicity increase: at the top concentration; further: nearly all actives have a fitted effect of over 45% in size
Description: National Center for Advancing Translational Sciences [NCATS]
NIH Chemical Genomics Center [NCGC]
U.S. Environmental Protection Agency [EPA]
National Institutes of Environmental Health Sciences [NIEHS]
National Toxicology Program [NTP]
Cell-based models are critical for drug discovery. Determining the natural cytotoxic effects resulting from test compounds is an essential research activity. A CellTox Green Cytotoxicity Assay to monitor cytotoxicity in real time of continues cell culture during 40 hours of the compound treatment was used to screen Tox21 10K library compounds in HepG2 cells. CellTox Green Cytotoxicity Assay is a nonlytic, homogeneous, biofluorescent method to measure cytotoxicity in cell culture after experimental manipulation. The assay system uses a proprietary asymmetric cyanine dye that is excluded from viable cells but preferentially stains the dead cell's DNA. […] Viable cells produce no appreciable increases in fluorescence. Therefore, the fluorescence signal produced by the binding interaction with dead cell DNA is proportional to cytotoxicity.
The mixture of HepG2 cell suspension and reagents were dispensed at 600cells/6 ul/well in 1536-well tissue culture treated black solid bottom plates using a Multidrop dispenser. After the assay plates were incubated at a 37 C/5% CO2 incubator for 5 hours, 23 nL of compounds dissolved in DMSO, positive and negative controls was transferred to the assay plate by a pintool work station. The plates were incubated at 37 C for 40 hours. The fluorescence intensity were measured at 0h, 8h, 16h, 24h, 32h and 40h time points using ViewLux plate reader during compound treatment.
On the % scale 0 is the no-effect control and ±100 the full control effect; potency means the concentration at half of the fitted maximal effect.

SMILES	cytotoxicity increase	Potency
O=c1[nH]c(Cl)c(Cl)cc1Cl	1.9%	–
C#CC1(O)CCCCC1	14.7%	–
CC(C)c1c(CN(C)C(C)Cc2ccccc2)n(C)n(-c2ccccc2)c1=O (stereo not given)	2.68% [at 35.3 µM]	–
CCN(CC)C(=S)S	–	inactive
O=[N+]([O-])c1cccc2cccc([N+](=O)[O-])c12	0.0707%	–
CC(C)C(Br)C(=O)NC(N)=O (stereo not given)	1.06% [at 35.3 µM]	–
COP(=O)(OC)Oc1ccc([N+](=O)[O-])cc1	-7%	–
CC(Cc1ccc(OCC(=O)O)cc1)NCC(O)c1csc(C(F)(F)F)n1 (stereo not given)	-14.5%	–
C=Cc1cccc(CCl)c1	-1.35% [at 200 µM]	–
[Cl-].[Cl-].[Sn+2]	0.309%	–
CCOP(=O)(OCC)Oc1cc(C)nc(C(C)C)n1	-7.42%	–
CN(C)CCc1c[nH]c2ccccc12	-12.4%	–
c1csc(-c2ccc(-c3cccs3)s2)c1	-13.8%	–
CC(C)=CC1C(C(=O)OC(C#N)c2cccc(Oc3ccccc3)c2)C1(C)C (stereo not given)	-17.3%	–
C=CC(=C)C	-0.559%	–
O=[N+]([O-])[O-].[Tl+]	-0.117%	–
O=C(CCCCl)c1ccc(F)cc1	9.65% [at 35.3 µM]	–
Clc1cc(Cl)c(-c2cc(Cl)c(Cl)cc2Cl)cc1Cl	7.43% [at 35.3 µM]	–
CCN(CC)Cc1nccn1-c1ccc([N+](=O)[O-])cc1C(=O)c1ccccc1Cl	-6.75% [at 35.3 µM]	–
O=[N+]([O-])C(Br)Br	-0.23%	–

SMILES	cytotoxicity increase	Potency
COP(=O)(OC)O/C(=C\Cl)c1cc(Cl)c(Cl)cc1Cl	0.995%	–
CCCCN(CCCC)C(=S)[S-].CCCCN(CCCC)C(=S)[S-].[Ni+2]	-0.699% [at 35.3 µM]	–
S=C=NCCc1ccccc1	1.7%	–
Cc1ccn2nc(S(=O)(=O)Nc3c(F)cccc3F)nc2n1	2.27%	–
Cc1ccc2cc3c(ccc4ccccc43)c3c2c1CC3	-4.38% [at 35.3 µM]	–
O=C(N[C@@H]1N=C(c2ccccc2F)c2cccc3c2N(CC3)C1=O)c1cc2ccccc2[nH]1	–	21.3 µM (active)
C=CCOC(=O)c1ccccc1N	-1.83%	–
COP(=S)(OC)Oc1ccc([N+](=O)[O-])c(C)c1	0.109%	–
CSSC	-11.4%	–
CCC(C)Nc1c([N+](=O)[O-])cc(C(C)(C)C)cc1[N+](=O)[O-] (stereo not given)	8.62%	–
c1ccc2nc(N3CCNCC3)ccc2c1	-7.63% [at 35.3 µM]	–
CNC(=O)O/N=C(\C)C(C)S(C)(=O)=O (stereo not given)	11.6% [at 725 µM]	–
CCNc1nc(NC(C)C(C)C)nc(SC)n1 (stereo not given)	2.73%	–
c1ccc(Nc2ccc(Nc3ccccc3)cc2)cc1	-15%	–
CC(C)=CCN1CC[C@@]2(C)c3cc(O)ccc3C[C@@H]1[C@@H]2C	-12.3%	–
O=C1C(Cl)=C(Cl)C(=O)C(Cl)=C1Cl	–	21.9 µM (active)
[C-]1=CC=CC1.[Cl][Zr+2][Cl].c1cc[cH-]c1	-8.55%	–
c1ccc2c(c1)cc1ccc3cccc4ccc2c1c34	-6.2%	–
CN(C)c1ccc(N)cc1	-4.99%	–
[F][Sn]([c]1ccccc1)([c]1ccccc1)[c]1ccccc1	–	2.45 µM (active)
